Pf growth 48h: inhibits P. falciparum growth in the first generation, 48 h; P. falciparum luciferase growth in erythrocytes, 48 h; Potency, µM (highest dose often 28.7 µM), inactives show at the top dose activity change, negative = inhibition, most hits filed as inhibitors; AID 504832; hit rate 5.9% among 310,000; also: potency is read from the fitted curve at half-maximal effect; % is scaled to controls: 0 for no effect and ±100 for the full control effect
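Luminescence readout; reporter = integrated firefly luciferase in P. falciparum. RBC culture at 2% hematocrit, 0.1% parasitemia final, 37 C/5% CO2; decreased signal taken as growth inhibition.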
Cycloheximide cs: counter-screen for Shiga toxin inhibitors: cycloheximide protein synthesis inhibition. cell reporter, cycloheximide protein synthesis inhibition counterscreen. max response, %. hit rate 12% among 300,000. AID 2314; in the data active = max response mostly above about 13%, no sharp cut-off; inactive = mostly below about 14%; also: read at 38.3 µM for the half of the compounds with a filed dose; 0% is about no effect
NS1 function inh: blocks influenza NS1 protein function. Potency, µM (top dose mostly 46.1 µM), without a hit: at the highest dose activity, positive = more growth. hit rate 0.4% among 270,000. AID 2326; calls by dose curve; also: potency is read from the fitted curve at half-maximal effect; actives are rising curves; nearly all actives have a fitted effect of over 50% in size
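S. cerevisiae expressing influenza A NS1, grown in glucose, washed, then diluted 1:100 into pH 6.0 -URA galactose medium with 23 nl compound. Growth recovery read as OD600; NS1-free strain serves as control.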
Shiga toxin inh: inhibitors of Shiga toxin in Vero cells; Vero cells, Shiga toxin protein synthesis inhibition reporter; hit rate 9.2% among 290,000; inhibition, % at 38.7 µM; AID 2315; in the data active = inhibition mostly above about 28%, no sharp cut-off; inactive = mostly below about 43%; also: 0% is about no effect
Pf growth 96h: P. falciparum growth inhibition at 96 hours. P. falciparum luciferase reporter growth, 96 h. Potency, µM (titrated, usually from 28.7 µM), without a hit: top-dose activity change, negative = inhibition, hits mostly inhibitors. hit rate 6.9% among 320,000. AID 504834; also: potency is read from the fitted curve at half-maximal effect; % is scaled to controls: 0 for no effect and ±100 for the full control effect
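Two parasite generations (96 h, 37 C, 5% CO2) of compound exposure in infected erythrocytes (0.05% parasitemia, 2% hematocrit). Luciferase-reporter P. falciparum; decreased luminescence indicates inhibited growth, aimed at apicoplast-acting delayed death.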
SARS PLP yeast: SARS-CoV PLP inhibition in yeast | S. cerevisiae expressing SARS-CoV PLpro, growth rescue | Potency, µM (doses to about 32.9 µM), without a hit: at the highest dose activity, positive = growth rescue, actives largely listed as activators | hit rate 0.19% among 330,000; calls by dose curve; also: potency is read from the fitted curve at half-maximal effect; 0% is about no effect; nearly all actives have a fitted effect of over 55% in size
* hit, by the source's call; i = inactive; ? = inconclusive; . = not tested or not shown; + = active, no number; [ ] = dose if it differs, or a comment. Rows were chosen to be rich in hits. Some 21% of all compounds tested hit in one or more screens of this group. Unless noted, calls follow the shape of the dose curve; as a rule, active = well fitted inhibition curve with a large enough effect; inconclusive = small, poorly fitted or top-dose-only effect, or another doubt; inactive = no such curve, though single readings can be large or run the other way.

SMILES	Pf growth 48h	Cycloheximide cs	NS1 function inh	Shiga toxin inh	Pf growth 96h	SARS PLP yeast
CCCCCCN(C(=O)CCCCCN1C(=O)NC(c2ccc(-c3ccccc3)cc2)C(C(=O)OCc2ccccc2)=C1C)C(C(=O)NCCCC)c1ccccc1 (stereo unspecified)	2.62µM*	-1.9	17.0%	0.4	1.85µM*	0.7%
C[C@H](N)c1nnc(SCC(=O)N(C)C)o1	36.1%	16.8*	14.4%	17.4	45.8%	-0.7%
Nc1nc(SCC(=O)N2CCCc3ccccc32)[nH]c(=O)c1-c1ccccc1	14.0%	34.4*	-4.8%	54.0*	0.0%	3.1%
O=C(/C=C/Nc1ccc(F)cc1)c1ccc(Br)cc1	i	29.6*	-6.6%	116.0*	2.6%	1.4%
Cc1ccc2nc(NC(=O)c3ccc(Cn4cc(Cl)cn4)o3)sc2c1	114.5%	32.8*	5.3%	43.4	11.1%	7.2%
COc1ccc(OCC(=O)Nc2ccc3oc(-c4ccncc4)nc3c2)cc1	-0.2%	0.7	4.7%	-11.8	94.8%	-1.1%
O=C1Nc2ccc(Br)cc2/C1=C/c1ccc(C(=O)O)cc1	7.2%	-5.8	12.2%	-2.6	-4.3%	2.0%
Cc1cc(C)c(C(=O)N2CCCC(CNS(=O)(=O)N(C)C)C2)o1 (stereo unspecified)	23.9%	11.3	?	16.4	?	-4.0%
Cc1cc(N/N=C/c2ccccc2Br)nc2ccccc12	?	42.5*	-2.1%	74.5*	-88.4%	-46.4%
CC1CCC(NC(=O)c2cc3c(s2)CCCC3)CC1 (stereo unspecified)	5.5%	.	.	.	56.9%	8.2%
Cc1ccccc1OCc1nc2ccccc2[nH]1	99.5%	56.8*	-5.9%	62.0*	1.4%	-3.5%
Cc1c(C(=O)NCCSCc2c(Cl)cccc2Cl)cccc1[N+](=O)[O-]	?	-1.1	-4.7%	16.4	74.6%	-13.1%
COc1cc(NC(=O)c2cc3ccccc3o2)c(OC)cc1Cl	.	-2.5	-3.0%	-14.4	?	7.2%
O=S(=O)(Nc1cc(Sc2cccc3cccnc23)c(O)c2ccccc12)c1ccccc1	3.29µM*	20.8	1.2%	52.9*	242.6%	-15.3%
CC(C)N1C(=O)CCC1C(=O)NCc1ccccc1Cl (stereo unspecified)	26.0%	-3.6	0.3%	-19.6	3.4%	-9.1%
CC(=O)N1CCN(c2ccc(NC(=O)C(C)Oc3ccc(Cl)cc3Cl)cc2)CC1 (stereo unspecified)	.	3.5	0.1%	-9.5	?	-19.9%
Cc1ccc(-c2nc3cnccn3c2Nc2ccccc2)o1	.	14.9	-78.9%	11.7	-19.3%	-9.1%
Cc1ccc(O)c(C2=NOC(O)(C(F)(F)F)C2)c1 (stereo unspecified)	-0.8%	-1.9	-3.7%	-5.6	35.5%	-14.6%
O=C1OC2(CCCCC2)CC2=C1C1O[C@](CCCCN3C(=O)c4ccccc4C3=O)(Cc3ccccc31)O2	1.51µM*	-5.1	-1.0%	i	?	0.9%[6.58 µM]
CCc1cccc(NC2c3ccccc3C(=O)N2c2cccnc2)c1 (stereo unspecified)	?	-4.0	-33.4%	-1.6	56.9%	3.1%
Cc1ccc(Nc2cc(C)nc(-c3ccccc3O)n2)cc1	.	28.9*	-17.6%	94.6*	113.7%	-27.5%
Cn1c(C(=O)N2CCN(c3ncccn3)CC2)cc2c(=O)n(C)c3ccccc3c21	.	-1.9	-23.4%	-5.4	10.4µM*	7.7%
COC(=O)c1ccccc1NC(=S)N(Cc1ccc2c(c1)OCO2)Cc1cc2cccc(C)c2[nH]c1=O	?	-7.4	?	-11.8	i	-3.2%
CC(=O)Nc1ccc(S(=O)(=O)N(C)CC(=O)OCC(=O)N2CC(C)OC(C)C2)cc1 (stereo unspecified)	8.2%	.	.	.	70.7%	6.4%
Cc1nn(-c2ccccc2)c2sc(C(=O)N3CCOCC3)cc12	249.6%	43.2*	-5.4%	44.0*	195.7%	7.1%
SMILES	Pf growth 48h	Cycloheximide cs	NS1 function inh	Shiga toxin inh	Pf growth 96h	SARS PLP yeast
CCOC(=O)c1ccc(Nc2ncnc3ccc(C)cc23)cc1	?	6.2	-58.6%	9.6	-5.8%	-4.0%
Cc1ccc2ncnc(Nc3cccc(C(=O)O)c3)c2c1	24.6%	-1.3	.	3.1	?	-2.0%
CCCN1C(=O)C2(SC(NC(C)=O)=NN2C(C)=O)c2cc(C)ccc21 (stereo unspecified)	-12.4%	-3.1	0.8%	21.1	9.3%	-0.1%
Cc1cccc(OCC(=O)N2CCC(c3ccccc3)C2)c1 (stereo unspecified)	99.6%	29.9*	-7.8%	78.6*	?	-2.8%
O=C(Nc1ccc(N2CCOCC2)cc1)C1CC1	34.7%	10.3	10.3%	44.0	?	3.6%
NCCCNc1nc(N)c([N+](=O)[O-])c(NC2CCCCC2)n1	2.33µM*	-8.1	1.5%	-13.3	?	-1.4%
O=C(O)CCCc1nc(-c2ccc(Cl)cc2)no1	.	-1.8	-77.7%	-17.0	?	-8.2%
O=C(CSc1nnc(NC(=O)c2ccccc2)s1)NCC1CCCO1 (stereo unspecified)	14.4%	29.6*	5.7%	35.9*	102.7%	-6.4%
COC(=O)c1cc(C)nc(Sc2ccccc2N)n1	?	18.3*	-4.2%	45.2*	?	-0.3%
Cc1ccc(NC(=S)N(CCN2CCOCC2)Cc2cc3cc4c(cc3[nH]c2=O)OCCO4)cc1	?	-1.6	1.3%	-8.6	?	-1.6%
C/C(=N\NC(=O)c1c(Cl)cnn1C)c1ccc(NC(=O)c2ccncc2)cc1	-12.5%	15.6*	15.7%	15.7	-27.0%	14.9%
O=C(COc1ccc(Br)cc1Br)NC1CCCC1	147.3%	42.9*	.	109.2*	35.6%	-7.2%
Cc1ccc2nc3sc(C(=O)Nc4ccc(N5CCOCC5)cc4)c(N)c3cc2c1	?	23.8*	2.0%	54.2	?	-4.7%
COCCCNC(=O)C(=O)Nc1ccc2c(c1)N(S(=O)(=O)c1cccs1)CCC2	?	.	.	.	?	-1.8%
COc1cc2c(cc1OC)C1O[C@](CCCCN3C(=O)c4ccccc4C3=O)(C2)OC2=C1C(=O)CC(C)(C)C2	0.239µM*	-2.2	-6.2%	i	?	?
Cc1ccccc1N1CC(C(=O)N2CCCCCC2)CC1=O (stereo unspecified)	13.9%	.	.	.	0.6%	.
O=C(C1CCN(c2nnc(-n3cccc3)s2)CC1)N1CCCCC1	13.3%	20.4*	4.8%	20.4	-9.1%	-3.2%
CCc1nnc(NC(=O)C2CCN(c3cnccn3)CC2)s1	8.4%	-3.1	0.0%	17.2	1.7%	6.3%
COc1ccc(CC(=O)NNS(=O)(=O)c2ccc(F)cc2)cc1	18.2%	-3.5	9.9%	-7.1	-10.4%	0.4%
NC12CC3CC(C1)CC(CO)(C3)O2	0.0%	-5.9	0.4%	-8.1	8.28µM*	2.5%
O=C(Nc1ncccc1Cl)c1cc2ccccc2o1	303.7%	29.8*	-13.1%	72.8*	179.3%	-2.1%
CC(NCC(O)COc1ccccc1)C1COc2ccccc2O1 (stereo unspecified)	-1.7%[0.00184 µM]	1.1	-3.3%	-12.5	3.2%	-1.4%
COc1ccc(C2=CC(=O)C[C@H](c3ccc(OC)c(OC)c3)C2)cn1	?	.	.	.	-11.4%	-5.0%
